# Results from the supplement of paper PMC8728848.
# The sample as a whole holds a higher share of the strongest signals than the screen did.
# Tests used:
# Test in all cases: glycan array binding signal (z-score within array); higher = stronger binding
# Settings in all cases: glycan notation: IUPAC condensed, linker removed
# [1] = molecular target: Fuc(a1-2)Gal(b1-3)GalNAc(b1-3)Gal(a1-4)Gal(b1-4)Glc
# Procedure, shortened: (§1)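 The Consortium for Functional Glycomics database supplied 3228 glycan arrays, of which those lacking an available protein sequence were dropped. The binding signal, a within-array Z-score, was averaged across arrays of the same protein sequence and across linkers. Negative scores can be read as non-binding.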
# [2] = molecular target: Fuc(a1-2)Gal(b1-4)GlcNAc6S
# Procedure, shortened: as §1
# [3] = molecular target: Fuc(a1-2)Gal6S(b1-4)GlcNAc
# Procedure, shortened: as §1
# [4] = molecular target: Fuc(a1-2)[Gal(a1-3)]Gal(b1-3)GlcNAc
# Procedure, shortened: as §1
# [5] = molecular target: Fuc(a1-2)[GalNAc(a1-3)]Gal(b1-4)GlcNAc
# Procedure, shortened: as §1
# Gal(a1-3)GlcNAc = molecular target: Gal(a1-3)GlcNAc
# Procedure, shortened: as §1
# Gal(a1-4)Gal(b1-4)Gal = molecular target: Gal(a1-4)Gal(b1-4)Gal
# Procedure, shortened: as §1
# Gal(a1-4)Gal(b1-4)GalNAc = molecular target: Gal(a1-4)Gal(b1-4)GalNAc
# Procedure, shortened: as §1
# Gal(a1-6)Glc = molecular target: Gal(a1-6)Glc
# Procedure, shortened: as §1
# Gal(b1-3)Gal = molecular target: Gal(b1-3)Gal
# Procedure, shortened: as §1
# [6] = molecular target: Gal(b1-3)[Fuc(a1-4)]GlcNAc(b1-3)Gal(b1-4)GlcNAc
# Procedure, shortened: as §1
# [7] = molecular target: Gal(b1-3)[Neu5Ac(b2-6)]GlcNAc
# Procedure, shortened: as §1
# [8] = molecular target: Gal(b1-4)GalNAc(b1-3)[Fuc(a1-2)]Gal(b1-4)GlcNAc
# Procedure, shortened: as §1
# [9] = molecular target: Gal(b1-4)GlcNAc(b1-3)GalNAc
# Procedure, shortened: as §1
# [10] = molecular target: Gal(b1-4)GlcNAc(b1-6)[Gal(b1-3)]GlcNAc
# Procedure, shortened: as §1
# Gal3S6S(b1-4)GlcNAc6S = molecular target: Gal3S6S(b1-4)GlcNAc6S
# Procedure, shortened: as §1
# Gal4S(b1-4)GlcNAc = molecular target: Gal4S(b1-4)GlcNAc
# Procedure, shortened: as §1
# Gal6S(b1-4)Glc6S = molecular target: Gal6S(b1-4)Glc6S
# Procedure, shortened: as §1
# [11] = molecular target: GlcNAc(b1-4)[GlcNAc(b1-6)]GalNAc
# Procedure, shortened: as §1
# [12] = molecular target: Neu5Ac(a2-3)Gal(b1-3)GalNAc
# Procedure, shortened: as §1
# [13] = molecular target: Neu5Ac(a2-3)Gal(b1-4)GlcNAc(b1-3)Gal(b1-4)[Fuc(a1-3)]GlcNAc
# Procedure, shortened: as §1
# [14] = molecular target: Neu5Ac(a2-3)Gal(b1-4)GlcNAc(b1-6)[Gal(b1-3)]GalNAc
# Procedure, shortened: as §1
# [15] = molecular target: Neu5Ac(a2-3)Gal6S(b1-4)GlcNAc
# Procedure, shortened: as §1
# [16] = molecular target: Neu5Gc(a2-3)Gal(b1-4)GlcNAc
# Procedure, shortened: as §1
binder,measurement,setting,value
"Epa1 (Candida glabrata), Q6FUW5_CANGA (protein) MILNPALFLNKCVCIYTTLILLLLTNGGYATSSNDISLASKDPTTFPLGCSPDITTPKKGLSMELYSYDFRKKGSYPCWDAAYLDPNYPRTGYKSHRLLAKVDGVTGNINFYYHATKGCTPQLGHLPASYNYPKPLTMTNFTMLLYGYFRPKVTGFHTFTISADDLLFVNFGAGNAFDCCRRDSSADHFGNYQAYAIWGSKTAKDELTVHLDAGVYYPIRLFYNNREYDGALSFTFKTESNENTVSDFSEYFFSLDDTEEGCPGLISYDSSCASVKTSKIIGIDYHTETPNENLVPITKTIYHLGIPCTGTTTTPLCGSGFYDPLANKCVTINTSSTSSVTKTTSHTTSKEVSFHSSISSQKTLIPKSIPSPYGPIKSQSIPTEMETSSEISSSEYAFSDVISTPSHSPYTKKHSSLNSSSYTSTVIHSLTSYSISQGIFSTSLSEQNITSKSSTDKFSTATSMSNSITQSSIIISQSSTNNENYTTTSMHTSSDKISTETLNNSISTTTSILFSNSSTILKNNTTIISSDKDTHYHPVNPTIVCSTNKTEIICASITQPSISNSNNHWSSSVLRFNSTTVRSTLPSSAGSNETSINVPFSSSTESNASTSSTSTSNSKTVRSTLPSSAGSNETSINVPFSSSTESNTSTSSTSTSNSKTVRSTLPSSAGSNETSINVPFSSSTESNASTSSTSTSNSKTVRSTPFSSAGIIMTSLSQRNNKSASSYASSNSKCYNTADSCRKVHSTPSYLLTSSYTSEGVDYDCSLVSTKLKINDTNCLNNKHTTKSCLKTSVTTTIPTLEIKTARKSSSNTIGLHSYPTSSPNKSISSAPIIGYISSFKTIKTASPSYQTSDLTTITTITSLNNPGSTAVENTHESNDKSRKTSSNDISSKHSVIKETKDAVESSNKSHQTNTLKCSSIIIASSSHNSYESLGGTTLTLTLSKVYSPQNNDTLPFLEISEVNPSRTVLPESSKMMQYLTSTEERNKTARNTIATNIVSISTFHFEGEGNAIRMGYTQLLLMLIGIIVMNIGT",glycan array binding signal (z-score),[1],-0.549
same,glycan array binding signal (z-score),[2],1.65
same,glycan array binding signal (z-score),[3],-0.128
same,glycan array binding signal (z-score),[4],-0.553
same,glycan array binding signal (z-score),[5],-0.557
same,glycan array binding signal (z-score),Gal(a1-3)GlcNAc,0.208
same,glycan array binding signal (z-score),Gal(a1-4)Gal(b1-4)Gal,0.374
same,glycan array binding signal (z-score),Gal(a1-4)Gal(b1-4)GalNAc,1.29
same,glycan array binding signal (z-score),Gal(a1-6)Glc,0.344
same,glycan array binding signal (z-score),Gal(b1-3)Gal,2.4
same,glycan array binding signal (z-score),[6],1.75
same,glycan array binding signal (z-score),[7],0.26
same,glycan array binding signal (z-score),[8],2.42
same,glycan array binding signal (z-score),[9],2.41
same,glycan array binding signal (z-score),[10],2.48
same,glycan array binding signal (z-score),Gal3S6S(b1-4)GlcNAc6S,-0.544
same,glycan array binding signal (z-score),Gal4S(b1-4)GlcNAc,-0.551
same,glycan array binding signal (z-score),Gal6S(b1-4)Glc6S,2.71
same,glycan array binding signal (z-score),[11],-0.556
same,glycan array binding signal (z-score),[12],-0.547
same,glycan array binding signal (z-score),[13],-0.553
same,glycan array binding signal (z-score),[14],1.96
same,glycan array binding signal (z-score),[15],-0.557
same,glycan array binding signal (z-score),[16],-0.549
